Columns and labels:
Assay in all cases: log2 ratio of Biotin-Ahx-Ub-VS probe labelling (fragment/DMSO); higher = less target engagement (more negative = stronger competition), active = hit call of the paper (q ≤ 0.05, log2 ratio ≤ -1)
Conditions in all cases: compound concentration: 200 uM; treatment time: 3 h
ALG13 = molecular target: T1, ALG13 (UniProt Q9NP73)
T1 sequence (whole entry): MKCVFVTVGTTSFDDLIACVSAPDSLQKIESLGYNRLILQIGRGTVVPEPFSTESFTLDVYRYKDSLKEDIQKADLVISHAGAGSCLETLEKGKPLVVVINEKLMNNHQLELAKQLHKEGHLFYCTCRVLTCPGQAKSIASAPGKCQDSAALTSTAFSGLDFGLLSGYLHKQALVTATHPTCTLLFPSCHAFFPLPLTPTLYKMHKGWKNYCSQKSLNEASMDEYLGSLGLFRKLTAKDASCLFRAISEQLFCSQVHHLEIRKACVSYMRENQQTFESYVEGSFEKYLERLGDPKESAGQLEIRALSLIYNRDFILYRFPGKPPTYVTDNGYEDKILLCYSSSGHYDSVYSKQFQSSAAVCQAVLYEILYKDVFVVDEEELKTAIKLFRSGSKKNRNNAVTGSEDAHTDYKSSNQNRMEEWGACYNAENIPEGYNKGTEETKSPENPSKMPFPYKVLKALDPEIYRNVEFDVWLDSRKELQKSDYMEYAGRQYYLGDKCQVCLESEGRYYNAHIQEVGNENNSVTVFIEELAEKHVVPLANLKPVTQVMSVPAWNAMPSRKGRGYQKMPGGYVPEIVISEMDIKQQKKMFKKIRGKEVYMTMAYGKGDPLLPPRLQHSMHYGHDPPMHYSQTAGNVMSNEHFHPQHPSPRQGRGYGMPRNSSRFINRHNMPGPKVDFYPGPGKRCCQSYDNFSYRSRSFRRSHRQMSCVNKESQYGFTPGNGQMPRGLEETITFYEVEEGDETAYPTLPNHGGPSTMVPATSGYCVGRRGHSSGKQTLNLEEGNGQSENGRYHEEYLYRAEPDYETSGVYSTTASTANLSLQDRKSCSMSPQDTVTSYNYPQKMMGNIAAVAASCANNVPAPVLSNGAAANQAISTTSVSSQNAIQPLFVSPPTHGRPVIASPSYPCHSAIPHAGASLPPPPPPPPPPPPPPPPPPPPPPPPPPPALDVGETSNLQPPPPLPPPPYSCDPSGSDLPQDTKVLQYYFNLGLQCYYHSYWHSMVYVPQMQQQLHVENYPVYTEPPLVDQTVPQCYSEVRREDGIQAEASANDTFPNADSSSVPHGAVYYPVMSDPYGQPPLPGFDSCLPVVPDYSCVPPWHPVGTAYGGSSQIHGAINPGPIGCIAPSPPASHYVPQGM
Outline: (§1)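 The table lists average log2 ratios of fragment over vehicle, from an unpaired t-test on global-median-normalised Spectronaut label-free quantities. Proteins with ≥2 unique peptides were used. Samples were HEK293T lysate (495 µg) treated in triplicate with fragment at 200 µM or vehicle for 3 h, then with Biotin-Ahx-Ub-VS (0.5 µM final) for 1 h, with labelled DUBs NeutrAvidin-enriched and run by diaPASEF LC-MS/MS.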

ATXN3 = ATXN3 (UniProt P54252)
Outline: as §1

BAP1 = molecular target: T2, BAP1 (UniProt Q92560)
T2 sequence (whole entry): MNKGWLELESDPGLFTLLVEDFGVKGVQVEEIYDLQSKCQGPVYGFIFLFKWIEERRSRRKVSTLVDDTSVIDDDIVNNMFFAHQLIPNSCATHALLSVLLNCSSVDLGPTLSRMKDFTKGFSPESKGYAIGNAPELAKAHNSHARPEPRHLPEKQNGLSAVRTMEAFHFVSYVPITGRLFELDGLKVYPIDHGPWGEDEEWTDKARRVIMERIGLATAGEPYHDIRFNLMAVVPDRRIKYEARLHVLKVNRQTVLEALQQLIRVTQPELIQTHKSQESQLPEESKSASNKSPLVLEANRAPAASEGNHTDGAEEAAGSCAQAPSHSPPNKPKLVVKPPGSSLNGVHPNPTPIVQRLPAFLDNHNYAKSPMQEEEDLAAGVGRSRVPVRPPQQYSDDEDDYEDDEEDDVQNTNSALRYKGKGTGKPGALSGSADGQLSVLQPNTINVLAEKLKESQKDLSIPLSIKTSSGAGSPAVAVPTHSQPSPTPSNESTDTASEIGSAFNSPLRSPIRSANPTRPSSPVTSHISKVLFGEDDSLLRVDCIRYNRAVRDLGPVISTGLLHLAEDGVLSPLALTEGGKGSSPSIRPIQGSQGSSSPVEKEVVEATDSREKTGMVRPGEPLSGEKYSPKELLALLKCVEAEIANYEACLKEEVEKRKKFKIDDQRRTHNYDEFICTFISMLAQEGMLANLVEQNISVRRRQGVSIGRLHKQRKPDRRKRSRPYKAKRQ
Outline: as §1

EIF3F = EIF3F (UniProt O00303)
Outline: as §1

EIF3H = EIF3H (UniProt O15372)
Outline: as §1

FAM105A = molecular target: T3, FAM105A (UniProt Q9NUU6)
T3 sequence (whole entry): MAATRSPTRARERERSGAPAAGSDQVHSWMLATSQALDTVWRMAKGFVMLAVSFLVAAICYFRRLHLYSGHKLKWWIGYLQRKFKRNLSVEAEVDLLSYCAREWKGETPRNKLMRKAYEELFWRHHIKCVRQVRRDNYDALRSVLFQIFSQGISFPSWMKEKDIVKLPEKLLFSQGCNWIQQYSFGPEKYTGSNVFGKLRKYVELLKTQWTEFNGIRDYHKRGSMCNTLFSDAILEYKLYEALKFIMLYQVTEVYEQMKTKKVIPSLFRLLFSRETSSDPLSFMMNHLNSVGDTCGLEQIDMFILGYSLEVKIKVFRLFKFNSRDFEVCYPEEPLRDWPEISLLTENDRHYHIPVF
Outline: as §1

OTUB1 = OTUB1 (UniProt Q96FW1)
Outline: as §1

OTUD4 = molecular target: T4, OTUD4 (UniProt Q01804)
T4 sequence (whole entry): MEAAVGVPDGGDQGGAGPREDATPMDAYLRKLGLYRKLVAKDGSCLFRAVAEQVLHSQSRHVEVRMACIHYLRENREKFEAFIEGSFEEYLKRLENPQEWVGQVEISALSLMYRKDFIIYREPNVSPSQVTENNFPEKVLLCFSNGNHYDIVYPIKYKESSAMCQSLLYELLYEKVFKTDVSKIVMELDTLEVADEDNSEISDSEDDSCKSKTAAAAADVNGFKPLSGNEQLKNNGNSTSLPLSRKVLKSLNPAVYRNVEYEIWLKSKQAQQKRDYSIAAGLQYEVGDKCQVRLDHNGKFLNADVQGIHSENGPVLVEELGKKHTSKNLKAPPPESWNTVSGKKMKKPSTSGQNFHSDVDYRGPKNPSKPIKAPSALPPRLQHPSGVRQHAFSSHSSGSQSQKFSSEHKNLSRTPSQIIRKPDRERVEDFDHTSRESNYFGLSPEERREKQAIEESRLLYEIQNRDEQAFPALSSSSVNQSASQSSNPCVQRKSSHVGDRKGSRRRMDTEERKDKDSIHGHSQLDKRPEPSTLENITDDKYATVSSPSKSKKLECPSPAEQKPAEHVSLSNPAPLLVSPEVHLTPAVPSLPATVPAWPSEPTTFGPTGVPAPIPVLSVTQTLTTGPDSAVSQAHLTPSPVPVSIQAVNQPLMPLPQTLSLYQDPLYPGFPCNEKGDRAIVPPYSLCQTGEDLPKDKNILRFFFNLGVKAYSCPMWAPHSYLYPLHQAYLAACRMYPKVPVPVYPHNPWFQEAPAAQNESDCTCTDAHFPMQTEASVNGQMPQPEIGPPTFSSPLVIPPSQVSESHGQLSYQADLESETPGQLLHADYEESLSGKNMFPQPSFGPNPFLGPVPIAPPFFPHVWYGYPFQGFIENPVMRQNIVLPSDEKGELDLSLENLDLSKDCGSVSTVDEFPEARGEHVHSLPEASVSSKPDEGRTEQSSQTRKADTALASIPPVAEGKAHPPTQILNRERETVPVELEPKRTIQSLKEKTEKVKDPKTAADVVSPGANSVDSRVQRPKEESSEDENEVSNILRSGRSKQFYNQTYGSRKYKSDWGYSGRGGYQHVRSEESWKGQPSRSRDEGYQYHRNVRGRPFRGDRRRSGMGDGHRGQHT
Outline: as §1

OTUD5 = molecular target: T5, OTUD5 (UniProt Q96G74)
T5 sequence (whole entry): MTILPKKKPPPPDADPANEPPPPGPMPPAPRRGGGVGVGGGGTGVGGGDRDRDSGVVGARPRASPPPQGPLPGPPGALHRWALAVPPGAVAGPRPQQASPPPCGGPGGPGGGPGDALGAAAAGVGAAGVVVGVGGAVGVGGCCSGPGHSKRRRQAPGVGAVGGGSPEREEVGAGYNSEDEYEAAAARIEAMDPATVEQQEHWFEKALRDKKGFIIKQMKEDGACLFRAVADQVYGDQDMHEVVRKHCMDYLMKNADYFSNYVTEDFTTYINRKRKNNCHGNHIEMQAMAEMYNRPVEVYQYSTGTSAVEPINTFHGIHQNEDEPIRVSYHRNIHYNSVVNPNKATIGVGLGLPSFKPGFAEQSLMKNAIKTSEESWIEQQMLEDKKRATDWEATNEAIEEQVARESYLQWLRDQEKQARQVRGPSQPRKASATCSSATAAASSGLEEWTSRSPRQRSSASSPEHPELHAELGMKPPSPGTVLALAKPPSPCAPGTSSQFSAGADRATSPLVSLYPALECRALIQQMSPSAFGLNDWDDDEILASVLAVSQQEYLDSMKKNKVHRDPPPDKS
Outline: as §1

Measured: log2 ratio of Biotin-Ahx-Ub-VS probe labelling

OTUB1, sequence (Q96FW1 whole entry): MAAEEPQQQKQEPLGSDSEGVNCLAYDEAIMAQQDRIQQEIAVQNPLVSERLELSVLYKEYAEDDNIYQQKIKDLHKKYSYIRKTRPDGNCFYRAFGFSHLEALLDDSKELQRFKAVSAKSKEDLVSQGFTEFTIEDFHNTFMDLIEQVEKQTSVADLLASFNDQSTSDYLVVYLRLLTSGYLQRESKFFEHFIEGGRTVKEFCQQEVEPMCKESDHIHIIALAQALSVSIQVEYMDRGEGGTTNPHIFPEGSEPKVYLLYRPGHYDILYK
ATXN3, sequence (P54252 whole entry): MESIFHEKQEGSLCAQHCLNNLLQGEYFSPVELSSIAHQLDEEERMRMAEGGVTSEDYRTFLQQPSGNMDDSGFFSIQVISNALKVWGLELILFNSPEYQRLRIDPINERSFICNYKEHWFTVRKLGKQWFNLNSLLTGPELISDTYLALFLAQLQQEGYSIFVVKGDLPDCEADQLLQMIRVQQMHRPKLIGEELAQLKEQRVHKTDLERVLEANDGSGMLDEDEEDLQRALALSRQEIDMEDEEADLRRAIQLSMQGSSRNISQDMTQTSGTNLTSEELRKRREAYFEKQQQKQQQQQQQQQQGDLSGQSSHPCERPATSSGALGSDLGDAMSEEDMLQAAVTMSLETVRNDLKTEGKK
EIF3F, sequence (O00303 whole entry): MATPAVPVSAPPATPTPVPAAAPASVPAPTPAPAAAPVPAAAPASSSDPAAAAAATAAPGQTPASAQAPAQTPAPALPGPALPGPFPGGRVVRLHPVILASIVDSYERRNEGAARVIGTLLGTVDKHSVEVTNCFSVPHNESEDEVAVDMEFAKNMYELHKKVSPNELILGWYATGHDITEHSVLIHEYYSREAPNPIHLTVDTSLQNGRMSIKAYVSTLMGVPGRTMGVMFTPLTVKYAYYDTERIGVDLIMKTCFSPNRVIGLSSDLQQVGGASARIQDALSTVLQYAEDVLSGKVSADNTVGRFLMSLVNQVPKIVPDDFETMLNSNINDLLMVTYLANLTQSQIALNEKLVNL
EIF3H, sequence (O15372 whole entry): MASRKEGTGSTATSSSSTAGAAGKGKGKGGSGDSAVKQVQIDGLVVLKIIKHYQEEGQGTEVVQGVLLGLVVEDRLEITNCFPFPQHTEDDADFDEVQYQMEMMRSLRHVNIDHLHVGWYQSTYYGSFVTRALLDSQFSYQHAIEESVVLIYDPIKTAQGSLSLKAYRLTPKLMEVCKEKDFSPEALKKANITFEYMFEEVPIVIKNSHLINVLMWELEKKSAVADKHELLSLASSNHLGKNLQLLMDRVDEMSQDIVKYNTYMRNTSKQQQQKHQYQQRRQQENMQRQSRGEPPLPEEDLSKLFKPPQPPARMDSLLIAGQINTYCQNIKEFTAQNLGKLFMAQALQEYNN

CCN(C(=O)CCl)C1CCCCC1
inactive: ALG13 0.0472 | ATXN3 -0.0119 | BAP1 0.174 | EIF3F -0.141 | EIF3H 0.022 | FAM105A -0.207 | OTUB1 0.0443 | OTUD4 -0.12 | OTUD5 -0.00145
